Bioassay records as filed in PubChem.
This is a sample that favours compounds with a hit; in the whole collection about 0.93% have one here.
TRPML1 ag – human mucolipin-1 channel agonism; Q9GZU1; TRPML1-expressing cells, Ca2+ dye fluorescence, FDSS; activation, % (no concentration beside the values); 410,000 tested, 0.12% active; AID 624414; in the data active = activation above about 50%; inconclusive = mostly about 30% to 49%; also: 0% is about no effect
Target sequence (Q9GZU1 whole entry, looked up): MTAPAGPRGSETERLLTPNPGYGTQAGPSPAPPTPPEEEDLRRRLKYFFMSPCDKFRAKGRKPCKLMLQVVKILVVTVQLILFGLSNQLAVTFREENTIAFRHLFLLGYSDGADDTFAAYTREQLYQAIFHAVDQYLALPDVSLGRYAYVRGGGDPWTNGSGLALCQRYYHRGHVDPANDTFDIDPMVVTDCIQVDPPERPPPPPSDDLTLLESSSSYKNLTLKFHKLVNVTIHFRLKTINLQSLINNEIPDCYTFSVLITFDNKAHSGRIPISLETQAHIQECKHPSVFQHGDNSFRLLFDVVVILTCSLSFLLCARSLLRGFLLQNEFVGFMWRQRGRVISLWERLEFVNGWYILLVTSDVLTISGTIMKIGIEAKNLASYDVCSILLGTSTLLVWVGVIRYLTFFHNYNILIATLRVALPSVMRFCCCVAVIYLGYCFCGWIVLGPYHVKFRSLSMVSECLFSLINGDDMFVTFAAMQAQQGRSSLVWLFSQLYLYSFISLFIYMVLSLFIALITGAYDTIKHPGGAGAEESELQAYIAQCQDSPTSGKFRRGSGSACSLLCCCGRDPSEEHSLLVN
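Tet-induced TRPML1-DL cells, 1,500 per well, cultured overnight, were loaded with a no-wash Ca2+ dye for 45–90 min. Calcium fluorescence was recorded on the FDSS for 110 s after compound addition, before the EC80 agonist (4 uM 54-4) was added.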
PTHR1 ag – activates the human parathyroid hormone receptor PTHR1 | Potency, µM (titrated, usually from 115 µM), for inactives: top-dose activation, most hits filed as activators | 410,000 tested, 0.075% active | Q03431 | AID 743266 | HEK293 GP2 PTHR1 cells, GloSensor cAMP luminescence, 1 h; also: potency is read from the fitted curve at half-maximal effect; nearly all actives have a fitted effect of over 55% in size
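HEK-293-derived GP2 cells expressing PTHR1 and a GloSensor cAMP reporter, 3,000/well, plated overnight, given luciferin plus IBMX (each 0.5 mM as added) for 1 h at 37 °C, then compound for 1 h at 37 °C. Luminescence was read after 15 min at room temperature.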
HEK293 tox – cytotoxicity counter-screen for GLP-1 receptor inverse agonists; HEK293 cAMP-luciferase reporter cells, luminescence, 24 h; Potency, µM (doses to about 38.3 µM), for the others: at the top dose activity change, negative = inhibition, most hits filed as inhibitors; 410,000 tested, 0.13% active; AID 624418;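 also: loss of luciferase light is scored as toxicity; potency is read from the fitted curve at half-maximal effect; % is scaled to controls: 0 for no effect and ±100 for the full control effect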
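MLSMR compounds, 24 hr on cells at 37 deg C/5% CO2; luminescence after luciferase reagent (12 min RT). Inhibition counted as the undesired cytotoxic outcome.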
TRHR agonist – agonists of human TRH receptor | P34981 | TRHR cells, calcium flux fluo-8, FDSS agonist mode | activation, % at 2 µM | 360,000 tested, 0.18% active; in the data active = activation above about 30%; also: 0% is about no effect
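Steps: seed TRHR cells overnight; add fluo-8 no-wash Ca dye, RT 30 min–1.5 h; record 10 s baseline; pin-transfer compounds; monitor fluorescence 1 cycle/s for the agonist window. Calcium increases flag candidate agonists.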
TRPML1 inh – inhibitors of human TRPML1 channel; Q9GZU1; TRPML1-inducible cells, Ca2+ dye fluorescence, FDSS; hits give low values; inhibition of EC80 agonist-evoked calcium signal; activity change, negative = inhibition, % (concentration not given with the values); 390,000 tested, 0.02% active; in the data active = activity change below about -50%; inconclusive = between about -30% and that limit;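 also: stimulus is agonist 54-4 at its EC80 concentration; % is scaled to controls: 0 for no effect and ±100 for the full control effect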
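Tet-induced TRPML1-DL cells loaded with Ca8 no-wash calcium dye were read kinetically on FDSS. Compound addition was followed by EC80 agonist 54-4 (4 uM final); inhibition was read over 110 s.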
TRHR enhancer – allosterically enhances the human TRH receptor; TRHR cells, fluo-8 calcium fluorescence, EC20 TRH enhancement; 360,000 tested, 0.66% active; P34981; enhancement, % at 2 µM; in the data active = enhancement above about 30%; also: 0% is about no effect
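TRHR-expressing cells loaded with fluo-8 calcium dye were read kinetically (ex 480/em 530) during compound addition, then stimulated with an EC20 of TRH (10 nM final). Enhancement of the Gq-mediated intracellular calcium response was scored.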
* hit, by the source's call; i = inactive; ? = inconclusive; nt = not tested or not shown; [ ] = another dose, or the depositor's remark. Unless noted, calls follow the shape of the dose curve; as a rule, active = well fitted curve in the direction sought with a large enough effect; inconclusive = small, poorly fitted or top-dose-only effect, or another doubt; inactive = no such curve, though single readings can be large; an effect the other way counts as inactive or inconclusive.

SMILES	TRPML1 ag	PTHR1 ag	HEK293 tox	TRHR agonist	TRPML1 inh	TRHR enhancer
O=C(COC(=O)C1CCCN1C(=O)c1cccs1)c1ccccc1 (centres undefined)	-2	i	-9%	0	8	0
Cc1cc(C(=O)NC2CC(C)(C)Cc3c2cnn3-c2cccc(F)c2)n(C)n1 (centres undefined)	0	-10%	-4%	0	4	-2
Cc1ccc(OCCCCN2CCCCC2)cc1	-1	i	1%	1	19	-6
COC(=O)C[C@H]1c2cc(F)ccc2S(=O)(=O)N1C1CC1	-1	nt	nt	nt	nt	nt
COc1ccc2oc(C(=O)OCC(=O)Nc3ccc(NC(C)=O)cc3)c(C)c2c1	1	-18%	-2%	1	10	38*
O=C1c2cc([N+](=O)[O-])ccc2-c2ncccc21	1	1%	1%	0	-57*	-7
Cc1ccc(Cn2cnc3c(cnn3C(C)(C)C)c2=O)cc1F	1	nt	nt	nt	20	nt
O=C(CSc1cccc[n+]1[O-])Nc1ccccc1Oc1ccccc1	0	i	0.79µM*	-1	-19	-11
CCOc1cc(/C=C2\CCCc3c2nc2ccccc2c3C(=O)O)ccc1OC	78*	i	i	151*	-11	15
Cc1nc([N+](=O)[O-])cn1CC(O)c1ccc2c(c1)OCO2 (centres undefined)	-1	nt	nt	nt	nt	nt
COC(=O)c1ccc(COC(=O)c2ccc(CS(=O)(=O)c3ccc(C)cc3)cc2)cc1	0	-23%[57.5 µM]	0%	2	-5	20
COc1ccc2oc(C(=O)OCC(=O)N3C(C)CCCC3C)c(C)c2c1 (centres undefined)	1	i	6%	0	49	33*
CCCCCc1cc[n+](CC(=O)c2ccccc2)cc1	0	nt	nt	nt	nt	nt
COc1cc2ncnc(N3CCN(C(=O)Nc4ccc(Oc5ccccc5)cc4)CC3)c2cc1OC	-1	nt	nt	nt	nt	nt
c1ccc(-c2cnnc(SCc3cn4cccnc4n3)n2)cc1	-1	i	-9%	-1	0	-1
NC(=S)N=Nc1c(O)n(CCCl)c2ccccc12	0	-7%	?	0	5	2
Cc1cccc([S+](=O)([O-])NC2CCN(C#N)CC2)c1	nt	nt	nt	1	nt	-1
O=C(CNc1ccccc1)N/N=C/c1c[nH]c2ccccc12	0	-41%	6%	-1	-6	2
O=C(O)c1ccccc1C(=O)Nc1cccc([N+](=O)[O-])c1	0	i	-3%	1	24	1
COc1ccc(N(Cc2nnc3n2CCCCC3)C(=O)Nc2ccccc2)cc1	1	2%	2%[7.66 µM]	1	-2	5
COc1cccc(CN2CCCC(C(=O)N3CCCCC3)C2)c1OC (centres undefined)	0	-24%	-2%	-1	-25	33*
COc1cc(/C=N/NC(=O)c2ccccn2)ccc1OC(=O)c1ccccc1Br	1	-95%	11µM*	0	24	-13
CSc1cccc(NC(=O)N2CCN(C)CC2)c1	0	-18%	-2%	0	1	37*
COc1ccc(-c2cn[nH]c2C)cc1	2	24%	-20%	-1	-7	31*
Cc1cccc(S(=O)(=O)NC2CCN(C#N)C2)c1 (centres undefined)	nt	nt	nt	2	nt	3
SMILES	TRPML1 ag	PTHR1 ag	HEK293 tox	TRHR agonist	TRPML1 inh	TRHR enhancer
Cn1cnc([N+](=O)[O-])c1Oc1cccc2ccccc12	0	-23%	?	-1	10	37*
Cc1cc(C)n2c(SCC(C)C)nnc2n1	1	i	-14%	0	6	33*
CCOc1ccc(/C=N/Nc2nc(C)cs2)c(O)c1	0	-74%	3.2µM*	1	6	4
S=C(Nc1ccccc1)N1CCCCCC1	-1	-4%[57.5 µM]	-10%	-1	14	11
COC(=O)c1ccc(-c2ccc(C3C4C=CCC(C)C4C(=O)N3Cc3ccccc3)c(F)c2)cc1 (centres undefined)	0	nt	nt	nt	56	nt
CCN(CC)C(=O)CN1C(=O)COc2ccc(S(=O)(=O)N3CCOCC3)cc21	0	-18%	-1%	0	-16	0
COc1ccc(-c2nc(CN3CCC(C(=O)NCCCN4CCN(c5ccccc5F)CC4)CC3)c(C)o2)cc1OC	-1	0%	13µM*	0	9	-1
C=C(CC[C@]12OC(C(=O)O)C(O)(C(=O)O)C(C(=O)O)(O1)C(OC(=O)/C=C/[C@@H](C)C[C@@H](C)CC)C2O)[C@@H](OC(C)=O)[C@H](C)Cc1ccccc1 (some centres undefined)	-1	nt	nt	nt	nt	nt
Cc1ccc(C(=O)NNC(=S)NC(=O)c2ccc(Cl)cc2Cl)cc1	72*	-6%[57.5 µM]	-9%	32*	4	-8
Brc1ccc(OCCN2CCOCC2)cc1	-1	-19%	3%	0	-16	5
CSc1nc2ccc3nc(NC(=O)c4ccccc4)sc3c2s1	0	-25%	3%	0	-4	37*
COc1cc(/C=C/C(O)=C/C(=O)/C=C/c2ccc(O)cc2)ccc1O	25	-24%	3%	104*	-3	3
CC(C)(C)C1CCC(OCC(O)CN2CCN(c3ccccn3)CC2)CC1 (centres undefined)	1	-36%	?	0	13	-3
COc1ccc(S(=O)(=O)N2CCC(c3nc4ccccc4[nH]3)CC2)cc1	1	-10%	0%	0	-2	39*
Cc1nc2scc(-c3cccs3)c2c(=O)[nH]1	0	i	0%	0	-10	-1
O=C(C[n+]1ccc2ccccc2c1)c1ccc(F)cc1	0	nt	nt	nt	nt	nt
COc1cccc(C(=O)NCC(=O)OCc2cc(=O)n3c(C)csc3n2)c1	0	i	-1%	0	-4	34*
Cn1nnnc1Sc1ncnc2scc(-c3cccc(Cl)c3)c12	nt	nt	nt	-1	nt	-6
COc1ccc(OC)c(C2N=C(N)Nc3nc4ccccc4n32)c1 (centres undefined)	0	-18%	0%	1	-17	0
CCC1CCCCN1CCCNC(=O)C1CCN(Cc2nc(-c3ccc(Cl)cc3)oc2C)CC1 (centres undefined)	1	-23%	5µM*	0	-15	-6
Cc1ccccc1C(=O)Nc1ccccc1C(=O)N1CCC(C)CC1	54*	i	7%	-1	-12	1
O=C1C=C(N(CCO)Cc2ccccc2)c2ccccc2C1=O	-1	-14%	6%[0.307 µM]	0	18	39*
CN1CCC/C1=C/C=C1\SC(=S)NC1=O	58*	-47%	?	48*	-18	10
NC(C(=O)O)c1nn[nH]n1 (centres undefined)	1	nt	nt	nt	13	nt
OC(COc1ccccc1)CN1CCN(CC(O)COc2ccccc2)CC1 (centres undefined)	-1	-21%	-15%	0	6	0
CN1CCc2c(sc3c2C(=O)NC(c2ccc(OC(=O)c4ccc(Cl)cc4)cc2)N3)C1 (centres undefined)	13	i	61%	71*	19	1
